Consider 14 molecules from PubChem BioAssay.

The other results are listed elsewhere or left out. The source made the active and inactive calls. Rule as the data show it, unless noted: active = activity above about 50%; inactive = the rest.

Experiment [1] addresses Tumor necrosis factor receptor superfamily member 10B (Homo sapiens) (UniProt O14763). As to the kind of experiment: viability loss of caspase-8 NB7 cells with TRAIL – with/without TRAIL, luminescence panel, confirmation (AID 651596). The note with it: NB7 neuroblastoma + caspase-8, TRAIL sensitization, NB7 Caspase-8, with TRAIL, mean of runs, at 10 µM, stronger effect = higher value.

Test in experiment [2]: as above
Conditions: NB7 neuroblastoma + caspase-8, without TRAIL, NB7 Caspase-8, without TRAIL, mean of runs, at 10 µM.

Experiment [3] addresses Tumor necrosis factor receptor superfamily member 10B (Homo sapiens) (UniProt O14763). Nature of the experiment: compound enhancement of TRAIL-induced cell killing – NB7 cells plus caspase-8, luminescence, panel, dose response (AID 652002). The note with it: NB7 neuroblastoma +caspase-8, TRAIL sensitization, luminescence viability, NB7+Caspase-8, with TRAIL, run 1; at 12.5 µM (top of the series).

For experiment [4] the target is unchanged. The experiment is described as above. Conditions: NB7 neuroblastoma +caspase-8, TRAIL sensitization, luminescence viability, NB7+Caspase-8, with TRAIL, run 2; at 12.5 µM (top of the series).
Test in experiment [5]: as above
The note with it: NB7 neuroblastoma +caspase-8, no TRAIL, compound-alone cytotoxicity counter-screen, luminescence viability, NB7+Caspase-8, run 1; at 12.5 µM (top of the series) unless noted. (In general: Counterscreens check selectivity or assay interference.)

Test in experiment [6]: as above
The note with it: NB7 neuroblastoma +caspase-8, no TRAIL, compound-alone cytotoxicity counter-screen, luminescence viability, NB7+Caspase-8, run 2; at 12.5 µM (top of the series) unless noted.

The target of experiment [7] is COP9 signalosome complex subunit 5 (Homo sapiens) (UniProt Q92905). Nature of the experiment: blockers of CSN-driven cullin deneddylation – biochemical, fluorescence polarization, single concentration, SCF-Nedd8OG substrate, confirmation (AID 720654; in the data active = inhibition above about 50%;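 also: 0% = DMSO with enzyme and 100% = no enzyme wells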). The note with it: Csn5 deneddylation of SCF-Nedd8OG, 90 min, at 16.6 µM, stronger effect = higher value.
COP9 signalosome complex subunit 5 (Homo sapiens), sequence (Q92905 whole entry, looked up, one chain of several): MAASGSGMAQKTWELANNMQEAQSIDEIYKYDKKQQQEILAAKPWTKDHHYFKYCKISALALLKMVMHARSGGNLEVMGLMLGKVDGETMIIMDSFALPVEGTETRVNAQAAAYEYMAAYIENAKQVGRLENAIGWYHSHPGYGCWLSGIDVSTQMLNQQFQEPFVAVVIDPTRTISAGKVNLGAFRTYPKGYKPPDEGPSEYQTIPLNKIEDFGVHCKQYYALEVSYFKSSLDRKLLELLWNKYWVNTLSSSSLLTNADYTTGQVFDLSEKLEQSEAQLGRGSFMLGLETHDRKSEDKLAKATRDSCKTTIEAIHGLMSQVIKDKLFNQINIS
Experiment [8] has as its target 72 kDa type IV collagenase (Homo sapiens) (UniProt P08253). Nature of the experiment: human MMP-2 inhibitors, single-point check – biochemical, fluorescence, single concentration, counter-screen for CSN deneddylation inhibitor project, confirmation (AID 720655;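 active = corrected plate-normalized z-score of 5 or more, or -5 or less, or inhibition of 15% or more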;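 also: plate controls were DMSO wells with enzyme for no effect and buffer wells lacking MMP-2 for full effect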). The note with it: recombinant MMP-2, FRET substrate fluorescence, 60 min; at 16.6 µM.
In a further experiment the target is Prothrombin (Bos taurus) (UniProt P00735). Nature of the experiment: thrombin cleavage blockers, FP readout – biochemical, fluorescence polarization, single concentration, counter-screen for CSN deneddylation inhibitor project, confirmation (AID 720656;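 active = inhibition at or above a set limit, with a fluorescence interference ratio between 0.5 and a set maximum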). The note with it: bovine thrombin cleavage of Ub4-pepOG, at 16.6 µM, stronger effect = higher value. In general terms: In fluorescence polarisation assays a small probe gives low polarisation when free and higher when bound to something large.
Prothrombin (Bos taurus), sequence (P00735 whole entry, looked up): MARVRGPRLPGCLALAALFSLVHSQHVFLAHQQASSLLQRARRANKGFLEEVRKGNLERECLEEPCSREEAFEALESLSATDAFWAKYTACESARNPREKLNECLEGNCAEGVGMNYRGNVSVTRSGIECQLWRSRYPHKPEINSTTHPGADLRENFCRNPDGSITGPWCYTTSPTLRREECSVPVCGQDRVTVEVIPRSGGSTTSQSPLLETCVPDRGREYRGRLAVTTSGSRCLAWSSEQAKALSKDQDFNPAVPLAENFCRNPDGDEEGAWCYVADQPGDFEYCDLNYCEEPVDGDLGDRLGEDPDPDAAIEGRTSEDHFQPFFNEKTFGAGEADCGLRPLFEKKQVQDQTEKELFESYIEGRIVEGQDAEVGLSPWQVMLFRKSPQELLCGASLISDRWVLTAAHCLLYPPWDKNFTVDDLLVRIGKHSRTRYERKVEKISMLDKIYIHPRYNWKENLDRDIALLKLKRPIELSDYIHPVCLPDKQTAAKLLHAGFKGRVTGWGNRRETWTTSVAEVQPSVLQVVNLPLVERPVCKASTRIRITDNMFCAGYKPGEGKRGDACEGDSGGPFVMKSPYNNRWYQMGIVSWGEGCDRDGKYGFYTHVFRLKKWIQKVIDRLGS

72 kDa type IV collagenase (Homo sapiens), sequence (P08253 whole entry, looked up): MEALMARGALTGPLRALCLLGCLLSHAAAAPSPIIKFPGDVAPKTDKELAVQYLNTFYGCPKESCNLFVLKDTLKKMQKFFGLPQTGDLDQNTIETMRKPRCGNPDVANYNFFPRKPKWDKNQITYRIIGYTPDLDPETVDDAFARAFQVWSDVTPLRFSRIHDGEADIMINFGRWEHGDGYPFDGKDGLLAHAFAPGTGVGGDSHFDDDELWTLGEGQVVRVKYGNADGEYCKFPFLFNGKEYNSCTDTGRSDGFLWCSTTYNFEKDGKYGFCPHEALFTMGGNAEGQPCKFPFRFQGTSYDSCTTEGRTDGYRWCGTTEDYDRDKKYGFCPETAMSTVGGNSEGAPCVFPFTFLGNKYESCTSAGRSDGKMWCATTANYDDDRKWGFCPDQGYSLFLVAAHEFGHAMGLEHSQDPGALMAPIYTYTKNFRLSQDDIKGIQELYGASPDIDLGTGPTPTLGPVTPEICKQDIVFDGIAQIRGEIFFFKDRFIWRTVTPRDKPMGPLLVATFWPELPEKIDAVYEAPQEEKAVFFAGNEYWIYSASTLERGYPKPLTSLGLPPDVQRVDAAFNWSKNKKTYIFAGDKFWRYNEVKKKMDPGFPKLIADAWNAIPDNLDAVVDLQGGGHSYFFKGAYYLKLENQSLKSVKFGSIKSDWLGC
Tumor necrosis factor receptor superfamily member 10B (Homo sapiens), sequence (O14763 whole entry, looked up): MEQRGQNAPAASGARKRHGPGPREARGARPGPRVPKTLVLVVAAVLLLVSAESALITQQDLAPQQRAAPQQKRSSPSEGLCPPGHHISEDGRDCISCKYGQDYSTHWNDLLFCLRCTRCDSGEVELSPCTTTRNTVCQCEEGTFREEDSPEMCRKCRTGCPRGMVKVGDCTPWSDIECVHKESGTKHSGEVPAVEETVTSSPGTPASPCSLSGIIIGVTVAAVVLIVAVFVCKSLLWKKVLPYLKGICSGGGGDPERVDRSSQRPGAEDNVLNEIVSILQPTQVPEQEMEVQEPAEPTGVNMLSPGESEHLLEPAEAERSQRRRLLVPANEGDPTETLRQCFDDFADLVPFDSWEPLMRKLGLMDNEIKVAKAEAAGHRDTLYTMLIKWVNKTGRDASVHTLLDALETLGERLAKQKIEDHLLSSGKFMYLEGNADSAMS

For `Nc1ccccc1C(=O)NN=Cc1cccc([N+](=O)[O-])c1`, the values for the activity in experiment [1] and in experiment [2] were 66.6% and 42.9%, respectively. Moreover, the activity, % sensitization in experiment [3] was 44.8%; in experiment [4], 53.8%; in experiment [5], -5.65%; in experiment [6] it was 35.3%.

Turning to `COc1ccc(/C=N/Nc2nc3ccccc3c(=O)n2-c2ccccc2)cc1OC`, the activity worked out at 62.5% in experiment [1] and 48.6% in [2]. For the same molecule, the activity, % sensitization came out at 47.9% in experiment [3], 45.1% in experiment [4], 41% in experiment [5] and 44.3% in experiment [6].

Regarding `Cc1ccc2c(c1)C(=NC1CCCCC1)c1cc3ccccc3nc1-2`, the activity in experiment [1] was found to be 62.8%; in experiment [2], 51.2%. Moreover, the activity, % sensitization in [3] is -15%; in [4], -9.21%; in [5], 10.4%; in experiment [6], -8.89%.

In the case of `CN(C)c1ccc(N/C=C/C(=O)c2ccco2)cc1`, the figures for the activity in [1] and in experiment [2] were 62.6% and 22.4%, respectively. In addition, the activity, % sensitization was determined as 53.8% in experiment [3], 49.4% in experiment [4], 18.4% in experiment [5] and 43.5% in [6].

For `CC(C)Cc1nc2oc3c(Cl)ncnc3c2c2c1CCCC2`, the values for the activity in experiment [1] and in experiment [2] were 55.5% and 49.8%, respectively. Also, the activity, % sensitization in experiment [3] was -5.07%; in [4] it was -15%; in [5], -9.85%; in experiment [6], -8.86%.

In general, inhibition refers to the relative decrease from the control value, in per cent. For `O=C(CSc1nc2ccccc2c(=O)[nH]1)Nc1nc(-c2ccc(Br)cc2)cs1`, the inhibition is 105% (active) in experiment [7], 16.9% (active) in experiment [8] and -37.2% (inactive) in the experiment with Prothrombin (Bos taurus).

In the case of `CC(C)C[C@H](NC(=O)c1nc[nH]c1C(=O)N[C@@H](CCCCNC(=O)OC(C)(C)C)C(=O)OC(C)(C)C)C(=O)OCc1ccccc1`, the activity in [1] amounted to 77.7%; in [2], 20.4%. The activity, % sensitization in experiment [3] is -36.8%; in [4], -15.7%; in experiment [5], -4.5%; in experiment [6] it was -28.8%.

For `CCCCCCCn1c2c(c(=N)c3ccccc31)CCC2`, the activity in experiment [1] was 64.8%; in experiment [2], 51.8%. For the same molecule, the activity, % sensitization in experiment [3] is 30.9%; in experiment [4], 38.9%; in experiment [5], 0.756%; in experiment [6], 28%.

On to `Cc1ccc(NC(=O)c2cc3ccccc3o2)nc1`, for which the activity in experiment [1] was 58.9%; in experiment [2], 49.5%. In addition, the activity, % sensitization is 32.6% in experiment [3], 41.2% in [4], 43% in [5] and 41.7% in experiment [6].

`O=C(c1cnc(Cl)c(Cl)c1)N1CCN(S(=O)(=O)c2ccc3ccccc3c2)CC1`: the activity in [1] worked out at 45.5%; in experiment [2], 25.1%. For the same molecule, the activity, % sensitization is -9.83% in [3], -9.66% in [4], 3.76% in experiment [5] and -5.02% in experiment [6].

On to `O=C(O)C(c1ccccc1)N1C(=O)/C(=C\c2ccc(-c3cccc(Cl)c3)o2)SC1=S` (centres undefined), for which the inhibition is 14.6% (inactive) in [7], -20.6% (inactive) in experiment [8] and 51.9% (active) with Prothrombin (Bos taurus).

For the molecule `COc1ccc(-c2noc(-c3ccc4c(c3)OCO4)n2)cc1`, the activity in [2] came to 49.9%.

Consider `CN(C)CCCN(C(=O)c1ccc(S(=O)(=O)N2CCCc3ccccc32)cc1)c1nc2ccc(F)cc2s1`, for which the results for the activity in [1] and in experiment [2] were 55.7% and 52.9%, respectively. In addition, the activity, % sensitization in experiment [3] was -21.5%; in [4] it was 18.8%; in experiment [5] it was -8.84%; in experiment [6] it was 17.9%.

Turning to `Cc1ccc(-c2nn(-c3ccccc3)cc2/C=C2\SC(=S)N(CCCCCC(=O)O)C2=O)o1`, the inhibition in experiment [8] is -170% (active); with Prothrombin (Bos taurus) it was -24.4% (inactive).
